Assay results taken from the supplement of paper PMC7801607.

Tests used:
[1] = system: CHO; assay: % viability of CHO cells (MTT); higher = less toxic; details: 48 h
Summary of the method: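 CHO cells seeded at 10^6 cells/well were exposed to compound at 2 or 20 µM for 48 h. Survival, as percent of untreated cells, was measured with the colorimetric tetrazolium (MTT) assay.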

[2] = system: HepG2-A16-CD81; assay: % inhibition of HepG2 viability (CellTiter-Glo); higher = more toxic; details: 5 µM;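 also: HepG2-A16-CD81 hepatoma cells plated as in the liver-stage assay but without sporozoites, with DMSO wells as negative and 25 µM puromycin as positive control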
[3] = system: Plasmodium falciparum NF54 stage IV/V gametocytes; assay: % inhibition of gametocyte viability (PrestoBlue); higher = more inhibition; details: 48 h
Summary of the method: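 Compound was tested at 1 or 5 µM against Stage IV/V NF54 gametocytes plated at 100 µL/well (2% gametocytaemia, 5% haematocrit). After 48 h of stationary, hypoxic incubation at 37 °C, 10 µL PrestoBlue was added for 2 h before reading 612 nm fluorescence from 70 µL of transferred supernatant. Gametocyte viability inhibition, as a percentage, was scaled against vehicle and kill controls from a single run.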

[4] = system: Plasmodium falciparum NF54 asexual blood stage; assay: % inhibition of asexual blood stage proliferation (pLDH); higher = more inhibition; details: 72 h
Summary of the method: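 In 96-well plates, compound at 2 or 20 µM was added to Plasmodium falciparum NF54 ring-stage cultures (1% haematocrit, 2% parasitaemia). Plates were incubated for 72 h at 37 °C in 4% CO2, 3% O2 and 93% N2, and survival was then read at 620 nm using the parasite lactate dehydrogenase assay. Inhibition of asexual proliferation, expressed as a percentage, was normalised to controls.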

[5] = system: Plasmodium falciparum NF54 stage IV/V gametocytes; assay: % inhibition of gametocyte viability (ATP bioluminescence); higher = more inhibition; details: 24 h
Summary of the method: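 Density gradients were used to enrich stage IV/V NF54 gametocytes, which were then seeded into 96-well plates at 30,000 per well with compound at 1 or 5 µM. The plates were incubated at 37 °C for 24 h, and ATP was measured with the Promega BacTiter Glo bioluminescence system. Percent inhibition of gametocyte viability was normalised to the plate controls from a single run.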

[6] = system: Plasmodium falciparum NF54 stage IV/V gametocytes; assay: % inhibition of gametocyte viability (luciferase reporter); higher = more inhibition; details: 48 h
Summary of the method: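 Compound at 1 or 5 µM was added to stage IV/V NF54-Pfs16-GFP-Luc gametocytes (2% gametocytaemia, 2% haematocrit) and incubated stationary and hypoxic at 37 °C for 48 h. A GloMax-Multi+ reader measured luminescence over 10 s integration on 30 µL lysate plus 30 µL Promega luciferin substrate. Percent inhibition values were normalised to controls within a single run.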

Compound	% viability of CHO cells ([1]; 2 µM) [%]	% viability of CHO cells ([1]; 20 µM) [%]	% inhibition of HepG2 viability [2] [%]	% inhibition of gametocyte viability ([3]; 1 µM) [%]	% inhibition of gametocyte viability ([3]; 5 µM) [%]	% inhibition of asexual blood stage proliferation ([4]; 2 µM) [%]	% inhibition of asexual blood stage proliferation ([4]; 20 µM) [%]	% inhibition of gametocyte viability ([5]; 1 µM) [%]	% inhibition of gametocyte viability ([5]; 5 µM) [%]	% inhibition of gametocyte viability ([6]; 1 µM) [%]	% inhibition of gametocyte viability ([6]; 5 µM) [%]
O=C1C=C(c2ccccc2)S(=O)(=O)c2ccccc21	91.6	81.8	-4.77	53.4	76	-2.86	54.4	13.8	83.4	16	85.4
COc1cc(C(C(=O)NC2CCCCC2)N(C(=O)Cc2c[nH]c3ccccc23)c2ccc(C(C)C)cc2)cc(OC)c1OC (stereo not given)	90.8	90.4	1.92	18.7	22.7	22.1	71.8	< 0	7.49	1.84	18.1
Nc1nc(Nc2ccc3nc(-c4ccc(F)cc4)cc(N)c3c2)cc(-c2ccccc2)n1	-4.05	-8.47	-4.55	32.5	84.6	83	96.9	95.5	95	98.5	98.6
OC[C@@H]1CC[C@H](n2cnc3c(O)ncnc32)O1	119	114	-1.26	1.35	4.95	47.1	26.7	< 0	< 0	0.0967	< 0
CCc1nc2ccccn2c1C(=O)NCc1ccccc1	123	58.5	6.82	< 0	< 0	6.85	18.2	< 0	< 0	< 0	8.65
